# Data: the supplement of paper PMC8728848
# Shown is part of a subset that was picked to be rich in the strongest signals.
# B1: CBP21 (Serratia marcescens), O83009 (protein)
# chain: MNKTSRTLLSLGLLSAAMFGVSQQANAHGYVESPASRAYQCKLQLNTQCGSVQAEPQSVEGLKGFPQAGPADGHIASADKSTFFELDQQTPTRWNKLNLKTGPNSFTWKLTARHSTTSWRYFITKPNWDASQPLTRASFDLTPFCQFNDGGAIPAAQVTHQCNIPADRSGSHVILAVWDIADTANAFYQAIDVNLSK
# How the values were obtained:
# Assay in all cases: glycan array binding signal (z-score within array); higher = stronger binding
# Settings in all cases: glycan notation: IUPAC condensed, linker removed; mutation: Y54A
# [1] = molecular target: GalNAc3S(b1-4)[Fuc(a1-3)]GlcNAc
# Procedure, shortened: (§1)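 Columns mapping to the same glycan were averaged after glycan names were converted to IUPAC-condensed notation. The data come from 3228 arrays in the Consortium for Functional Glycomics database, limited to those with an available protein sequence. Binding is reported as a within-array Z-score averaged across arrays of one protein sequence and across linkers.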
# [2] = molecular target: GlcA3S(b1-3)Gal(b1-4)GlcNAc(b1-3)Gal(b1-4)Glc
# Procedure, shortened: as §1
# [3] = molecular target: GlcNAc(b1-2)Gal(b1-3)GalNAc
# Procedure, shortened: as §1
# [4] = molecular target: Man(a1-3)[Man(a1-6)]Man(a1-6)[Man(a1-2)Man(a1-3)]Man(b1-4)GlcNAc(b1-4)GlcNAc
# Procedure, shortened: as §1
# [5] = molecular target: Neu5Ac(a2-3)Gal(b1-3)GalNAc6S
# Procedure, shortened: as §1
# [6] = molecular target: Neu5Ac(a2-3)Gal(b1-3)GlcNAc(b1-2)Man(a1-3)[Neu5Ac(a2-3)Gal(b1-3)GlcNAc(b1-2)Man(a1-6)]Man(b1-4)GlcNAc(b1-4)GlcNAc
# Procedure, shortened: as §1
# [7] = molecular target: Neu5Ac(a2-3)Gal(b1-3)GlcNAc(b1-2)[Neu5Ac(a2-3)Gal(b1-3)GlcNAc(b1-4)]Man(a1-6)[Neu5Ac(a2-3)Gal(b1-3)GlcNAc(b1-2)Man(a1-3)]Man(b1-4)GlcNAc(b1-4)GlcNAc
# Procedure, shortened: as §1
# [8] = molecular target: Neu5Ac(a2-3)Gal(b1-3)GlcNAc6S
# Procedure, shortened: as §1
# [9] = molecular target: Neu5Ac(a2-3)Gal(b1-3)[Neu5Ac(a2-6)]GalNAc
# Procedure, shortened: as §1
# [10] = molecular target: Neu5Ac(a2-3)Gal(b1-4)GlcNAc(b1-2)Man(a1-3)[Neu5Ac(a2-3)Gal(b1-4)GlcNAc(b1-2)Man(a1-6)]Man(b1-4)GlcNAc(b1-4)GlcNAc
# Procedure, shortened: as §1
# [11] = molecular target: Neu5Ac(a2-3)Gal(b1-4)GlcNAc(b1-3)GalNAc
# Procedure, shortened: as §1
# [12] = molecular target: Neu5Ac(a2-3)Gal(b1-4)[Fuc(a1-3)]GlcNAc(b1-3)GalNAc
# Procedure, shortened: as §1
# [13] = molecular target: Neu5Ac(a2-3)Gal6S(b1-4)GlcNAc
# Procedure, shortened: as §1
# Neu5Ac(a2-6)Gal(b1-4)Glc = molecular target: Neu5Ac(a2-6)Gal(b1-4)Glc
# Procedure, shortened: as §1
# [14] = molecular target: Neu5Ac(a2-6)Gal(b1-4)GlcNAc(b1-2)Man(a1-3)[GlcNAc(b1-4)][Neu5Ac(a2-6)Gal(b1-4)GlcNAc(b1-2)Man(a1-6)]Man(b1-4)GlcNAc(b1-4)GlcNAc
# Procedure, shortened: as §1
# [15] = molecular target: Neu5Ac(a2-6)Gal(b1-4)GlcNAc(b1-2)[Neu5Ac(a2-6)Gal(b1-4)GlcNAc(b1-4)]Man(a1-3)[GlcNAc(b1-4)][Neu5Ac(a2-6)Gal(b1-4)GlcNAc(b1-2)[Neu5Ac(a2-6)Gal(b1-4)GlcNAc(b1-6)]Man(a1-6)]Man(b1-4)GlcNAc(b1-4)GlcNAc
# Procedure, shortened: as §1
# [16] = molecular target: Neu5Ac(a2-6)Gal(b1-4)GlcNAc(b1-3)Gal(b1-4)GlcNAc(b1-3)Gal(b1-4)GlcNAc
# Procedure, shortened: as §1
# [17] = molecular target: Neu5Ac(a2-6)Gal(b1-4)GlcNAc(b1-3)Gal(b1-4)[Fuc(a1-3)]GlcNAc(b1-3)Gal(b1-4)[Fuc(a1-3)]GlcNAc
# Procedure, shortened: as §1
# [18] = molecular target: Neu5Ac(a2-6)Gal(b1-4)GlcNAc(b1-6)[Gal(b1-3)]GalNAc
# Procedure, shortened: as §1
# [19] = molecular target: Neu5Ac(a2-6)Gal(b1-4)GlcNAc6S
# Procedure, shortened: as §1
# [20] = molecular target: Neu5Ac(a2-8)Neu5Ac(a2-8)Neu5Ac(a2-3)Gal(b1-4)Glc
# Procedure, shortened: as §1
# [21] = molecular target: Neu5Ac(a2-8)Neu5Gc(a2-3)Gal(b1-4)GlcNAc
# Procedure, shortened: as §1
# Neu5Ac(b2-6)GalNAc = molecular target: Neu5Ac(b2-6)GalNAc
# Procedure, shortened: as §1
# [22] = molecular target: Neu5Gc(a2-3)Gal(b1-4)GlcNAc(b1-3)Gal(b1-4)GlcNAc(b1-2)Man(a1-3)[Neu5Gc(a2-3)Gal(b1-4)GlcNAc(b1-3)Gal(b1-4)GlcNAc(b1-2)Man(a1-6)]Man(b1-4)GlcNAc(b1-4)GlcNAc
# Procedure, shortened: as §1
# [23] = molecular target: Neu5Gc(b2-6)Gal(b1-4)GlcNAc
# Procedure, shortened: as §1
binder,measurement,setting,value
B1,glycan array binding signal (z-score),[1],0.039
same,glycan array binding signal (z-score),[2],-0.278
same,glycan array binding signal (z-score),[3],-0.7
same,glycan array binding signal (z-score),[4],0.228
same,glycan array binding signal (z-score),[5],5.86
same,glycan array binding signal (z-score),[6],-0.307
same,glycan array binding signal (z-score),[7],5.4
same,glycan array binding signal (z-score),[8],-0.121
same,glycan array binding signal (z-score),[9],3.97
same,glycan array binding signal (z-score),[10],-0.458
same,glycan array binding signal (z-score),[11],3.83
same,glycan array binding signal (z-score),[12],0.503
same,glycan array binding signal (z-score),[13],4.07
same,glycan array binding signal (z-score),Neu5Ac(a2-6)Gal(b1-4)Glc,-0.381
same,glycan array binding signal (z-score),[14],-0.098
same,glycan array binding signal (z-score),[15],0.142
same,glycan array binding signal (z-score),[16],-0.314
same,glycan array binding signal (z-score),[17],4.6
same,glycan array binding signal (z-score),[18],0.13
same,glycan array binding signal (z-score),[19],3.37
same,glycan array binding signal (z-score),[20],0.027
same,glycan array binding signal (z-score),[21],-0.455
same,glycan array binding signal (z-score),Neu5Ac(b2-6)GalNAc,-0.919
same,glycan array binding signal (z-score),[22],2.24
same,glycan array binding signal (z-score),[23],-0.206
